Results published in the supplement of paper PMC9694430.
Where a name gives a salt, the structure may show the parent alone.

Test system: LOC_OS01G21960-cb002
Assay: thermal shift delta Tm vs DMSO control; higher = stronger stabilization (binding)
Conditions: 12.5 µM; protein concentration 2 µM
Method in brief: (§1)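 Heating from 25°C to 95°C at 0.05°C/s, fluorescence was recorded for 19.5 μl wells of 2 μM E. coli-expressed, purified rice kinase domain in 100 mM potassium phosphate pH 7.5, 150 mM NaCl, 10% glycerol and 5 × SYPRO Orange with compound in DMSO. Boltzmann fits gave melting temperatures for this differential scanning fluorimetry assay. The shift reported is the mean of three replicates against the DMSO-only protein.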
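Further: purified Escherichia coli-expressed rice kinase domain construct.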

Row | Compound | thermal shift delta Tm [°C]
1 | COc1cc(C(=O)N2CCC(N3CCN(C)CC3)CC2)ccc1Nc1ncc2c(n1)N(C)c1ccccc1C(=O)N2C | -0.12
2 | Cc1nc(Nc2n[nH]c3c2CN(C(=O)N[C@H](CN(C)C)c2ccccc2)C3(C)C)c2sccc2n1 | 2.47
3 | CC(C)(C)c1cc(NC(=O)Nc2ccc(Oc3ccnc4[nH]c(=O)cnc34)cc2F)n(-c2ccccc2)n1 | 0.63
4 | CN1CC[C@H](c2c(O)cc(O)c3c(=O)cc(-c4ccccc4Cl)oc23)[C@H](O)C1 [Flavopiridol HCl] | 1.89
5 | CCC(=O)Nc1cccc(Oc2nc(Nc3ccc(N4CCN(C)CC4)cc3OC)ncc2Cl)c1 | 0.7
6 | N#CC(=C(/N)Sc1ccccc1N)/C(C#N)=C(\N)Sc1ccccc1N | 0.18
7 | Clc1ccc(C2(c3ccc(-c4cn[nH]c4)cc3)CCNCC2)cc1 | 0.46
8 | O=c1c(O)c(-c2cc(O)c(O)c(O)c2)oc2cc(O)cc(O)c12 [Myricetin] | 5.56
9 | CN1CCN(Cc2ccc(NC(=O)Nc3ccc(Oc4ccnc(N)n4)cc3)cc2C(F)(F)F)CC1 | 0.98
10 | CN1CCN(c2nc(C3=C(c4c[nH]c5ccccc45)C(=O)NC3=O)c3ccccc3n2)CC1 [Sotrastaurin] | 2.53
11 | O=C(c1ccc(/C=C/c2n[nH]c3ccccc23)cc1)N1CCNCC1 | 2.42
12 | N#CC1(c2ccc(NC(=O)c3cccnc3NCc3ccncc3)cc2)CCCC1 [Apatinib] | 0.5
13 | Cc1cc(O)c(-c2ccc([C@@H](C)CN)cc2)c2c1[nH]c(=O)c1sccc12 [OTS514 hydrochloride] | 1.5
14 | Oc1cc(O)cc(/C=C/c2ccc(O)c(O)c2)c1 [Piceatannol] | -0.47
15 | COc1cc(N2CCC(N(C)C)CC2)ccc1Nc1ncc(Cl)c(Nc2ccccc2P(C)(C)=O)n1 | 1.95
16 | O=C1NC(=O)C(c2ccccc2[N+](=O)[O-])=C1Nc1ccc(O)c(Cl)c1 | 1.43
17 | O=C(O)c1ccc(Nc2ncc3c(n2)-c2ccc(Cl)cc2C(c2c(F)cccc2F)=NC3)cc1 | -0.02
18 | CCN1CCN(Cc2ccc(Nc3ncc(F)c(-c4cc(F)c5nc(C)n(C(C)C)c5c4)n3)nc2)CC1 | 3.11
19 | Cc1cc(CN2CCN(c3c(Br)cnc4nc(-c5ccc(N6CCN(C)CC6)cc5)[nH]c34)CC2)no1 | 2.01

Row | Compound | thermal shift delta Tm [°C]
20 | Cn1ncc(Cl)c1-c1cc(C(=O)N[C@H](CN)Cc2ccc(F)c(F)c2)oc1Cl | 1.66
21 | CCS(=O)(=O)Nc1ccc2c(c1)/C(=C(/Nc1ccc(CN3CCCCC3)cc1)c1ccccc1)C(=O)N2 [Hesperadin] | 3.67
22 | CC1(COc2ccc3c(c2)ncn3-c2ccc3cccc(N4CCC(N)CC4)c3n2)COC1 | 3.78
23 | Oc1cccc(-c2nc(N3CCOCC3)c3oc4ncccc4c3n2)c1 | 0.64
24 | O=C(O)c1ccc(-c2c[nH]c3ncc(-c4ccccc4)cc23)cc1C1CCCC1 | 1.3
25 | C[C@H](CN(C)C)Oc1nc(Nc2cc3cccc(Cl)c3cn2)cnc1C#N | 1.95
26 | CC(C)(C)c1nc(-c2ccc(NC(=O)Nc3cccc(C(F)(F)F)c3)c3ccccc23)c2c(N)nccn12 [kira6] | 2.1
27 | COc1ccc(COc2ccc(Cc3cnc(N)nc3N)cc2OC)cc1 | 0.25
28 | COc1cc(-c2cc(-c3ccc(N4CCNCC4)cc3)cnc2C)cc(OC)c1OC | 0.67
29 | CC(C)Nc1cc(-c2c[nH]c(C(=O)N[C@H](CO)c3cccc(Cl)c3)c2)c(Cl)cn1 | 1.37
30 | COc1c(C)c(C(=O)c2ccc(N)c(C(=O)O)c2)n2ccccc12 | 0.79
31 | CN(C)C/C=C/C(=O)Nc1cc2c(Nc3ccc(F)c(Cl)c3)ncnc2cc1O[C@H]1CCOC1 [Afatinib (BIBW2992)] | -0.28
32 | CN1CC[C@H](c2c(O)cc(O)c3c(=O)cc(-c4ccccc4Cl)oc23)[C@H](O)C1 [Flavopiridol (Alvocidib)] | 1.94
33 | CC(C)Oc1ccc(-c2nn([C@@H](C)c3oc4ccc(F)cc4c(=O)c3-c3cccc(F)c3)c3ncnc(N)c23)cc1F | 0.77
34 | N#Cc1ccc2ncnc(NCCc3ccccc3)c2c1 [Senexin A] | 0.95
35 | CN(C)C/C=C/C(=O)Nc1ccc(C(=O)Nc2cccc(Nc3ncc(Cl)c(-c4c[nH]c5ccccc45)n3)c2)cc1 | 4.75
36 | COc1cc2c(cc1OC)[C@@H]1C(=O)c3ccc4c(c3O[C@@H]1CO2)C=CC(C)(C)O4 [Deguelin] | 0.41
37 | CC(C)(C)c1cnc(CSc2cnc(NC(=O)C3CCNCC3)s2)o1 | 0.34
38 | CNC(=O)c1ccccc1Nc1cc(Nc2ccc(N3CCOCC3)cc2OC)ncc1C(F)(F)F | 1.09

Test system: LOC_OS01G39600-cb002
Assay: as above
Conditions: 12.5 µM; protein concentration 2 µM
Method in brief: as §1

Row | Compound | thermal shift delta Tm [°C]
39 | COc1cc(C(=O)N2CCC(N3CCN(C)CC3)CC2)ccc1Nc1ncc2c(n1)N(C)c1ccccc1C(=O)N2C | -0.15
40 | Cc1nc(Nc2n[nH]c3c2CN(C(=O)N[C@H](CN(C)C)c2ccccc2)C3(C)C)c2sccc2n1 | 0.6
41 | CC(C)(C)c1cc(NC(=O)Nc2ccc(Oc3ccnc4[nH]c(=O)cnc34)cc2F)n(-c2ccccc2)n1 | 0.19
42 | CN1CC[C@H](c2c(O)cc(O)c3c(=O)cc(-c4ccccc4Cl)oc23)[C@H](O)C1 [Flavopiridol HCl] | 1.02
43 | CCC(=O)Nc1cccc(Oc2nc(Nc3ccc(N4CCN(C)CC4)cc3OC)ncc2Cl)c1 | -0.79
44 | N#CC(=C(/N)Sc1ccccc1N)/C(C#N)=C(\N)Sc1ccccc1N | 1.48
45 | Clc1ccc(C2(c3ccc(-c4cn[nH]c4)cc3)CCNCC2)cc1 | -0.39
46 | O=c1c(O)c(-c2cc(O)c(O)c(O)c2)oc2cc(O)cc(O)c12 [Myricetin] | 4.45
47 | CN1CCN(Cc2ccc(NC(=O)Nc3ccc(Oc4ccnc(N)n4)cc3)cc2C(F)(F)F)CC1 | 0.62
48 | CN1CCN(c2nc(C3=C(c4c[nH]c5ccccc45)C(=O)NC3=O)c3ccccc3n2)CC1 [Sotrastaurin] | 3.02
49 | O=C(c1ccc(/C=C/c2n[nH]c3ccccc23)cc1)N1CCNCC1 | 5.76
50 | N#CC1(c2ccc(NC(=O)c3cccnc3NCc3ccncc3)cc2)CCCC1 [Apatinib] | 0.01
51 | Cc1cc(O)c(-c2ccc([C@@H](C)CN)cc2)c2c1[nH]c(=O)c1sccc12 [OTS514 hydrochloride] | 0.36
52 | Oc1cc(O)cc(/C=C/c2ccc(O)c(O)c2)c1 [Piceatannol] | 1.51
53 | COc1cc(N2CCC(N(C)C)CC2)ccc1Nc1ncc(Cl)c(Nc2ccccc2P(C)(C)=O)n1 | -6.92
54 | O=C1NC(=O)C(c2ccccc2[N+](=O)[O-])=C1Nc1ccc(O)c(Cl)c1 | -0.46
55 | O=C(O)c1ccc(Nc2ncc3c(n2)-c2ccc(Cl)cc2C(c2c(F)cccc2F)=NC3)cc1 | 0.1
56 | CCN1CCN(Cc2ccc(Nc3ncc(F)c(-c4cc(F)c5nc(C)n(C(C)C)c5c4)n3)nc2)CC1 | 0.45
57 | Cc1cc(CN2CCN(c3c(Br)cnc4nc(-c5ccc(N6CCN(C)CC6)cc5)[nH]c34)CC2)no1 | 4.92

Row | Compound | thermal shift delta Tm [°C]
58 | Cn1ncc(Cl)c1-c1cc(C(=O)N[C@H](CN)Cc2ccc(F)c(F)c2)oc1Cl | -0.06
59 | CCS(=O)(=O)Nc1ccc2c(c1)/C(=C(/Nc1ccc(CN3CCCCC3)cc1)c1ccccc1)C(=O)N2 [Hesperadin] | 7.78
60 | CC1(COc2ccc3c(c2)ncn3-c2ccc3cccc(N4CCC(N)CC4)c3n2)COC1 | 2.31
61 | Oc1cccc(-c2nc(N3CCOCC3)c3oc4ncccc4c3n2)c1 | 0.74
62 | O=C(O)c1ccc(-c2c[nH]c3ncc(-c4ccccc4)cc23)cc1C1CCCC1 | 14.5
63 | C[C@H](CN(C)C)Oc1nc(Nc2cc3cccc(Cl)c3cn2)cnc1C#N | 0.03
64 | CC(C)(C)c1nc(-c2ccc(NC(=O)Nc3cccc(C(F)(F)F)c3)c3ccccc23)c2c(N)nccn12 [kira6] | 1.51
65 | COc1ccc(COc2ccc(Cc3cnc(N)nc3N)cc2OC)cc1 | 0.89
66 | COc1cc(-c2cc(-c3ccc(N4CCNCC4)cc3)cnc2C)cc(OC)c1OC | -1.03
67 | CC(C)Nc1cc(-c2c[nH]c(C(=O)N[C@H](CO)c3cccc(Cl)c3)c2)c(Cl)cn1 | 1.63
68 | COc1c(C)c(C(=O)c2ccc(N)c(C(=O)O)c2)n2ccccc12 | -11.6
69 | CN(C)C/C=C/C(=O)Nc1cc2c(Nc3ccc(F)c(Cl)c3)ncnc2cc1O[C@H]1CCOC1 [Afatinib (BIBW2992)] | 1.11
70 | CN1CC[C@H](c2c(O)cc(O)c3c(=O)cc(-c4ccccc4Cl)oc23)[C@H](O)C1 [Flavopiridol (Alvocidib)] | 1.37
71 | CC(C)Oc1ccc(-c2nn([C@@H](C)c3oc4ccc(F)cc4c(=O)c3-c3cccc(F)c3)c3ncnc(N)c23)cc1F | -0.2
72 | N#Cc1ccc2ncnc(NCCc3ccccc3)c2c1 [Senexin A] | 0.66
73 | CN(C)C/C=C/C(=O)Nc1ccc(C(=O)Nc2cccc(Nc3ncc(Cl)c(-c4c[nH]c5ccccc45)n3)c2)cc1 | 2.35
74 | COc1cc2c(cc1OC)[C@@H]1C(=O)c3ccc4c(c3O[C@@H]1CO2)C=CC(C)(C)O4 [Deguelin] | -0.1
75 | CC(C)(C)c1cnc(CSc2cnc(NC(=O)C3CCNCC3)s2)o1 | 0.92
76 | CNC(=O)c1ccccc1Nc1cc(Nc2ccc(N3CCOCC3)cc2OC)ncc1C(F)(F)F | 0.34
